Compound activity: PubChem, National Center for Advancing Translational Sciences (NCATS)
This is a sample that favours compounds with a hit; in the whole collection about 4.7% have one here.
DRD3 antagonist: qHTS of D3 Dopamine Receptor Antagonist: qHTS; D3R cells, DiscoveRx beta-arrestin luminescence, antagonist mode; active compounds read low; max response, negative = inhibition, %; actives 2.5% (n = 360,000); AID 652054, 2013; in the data active = max response below about -50%; inconclusive = no clear call, values can overlap the other calls; also: % is scaled to controls: 0 for no effect and ±100 for the full control effect
Target sequence (P35462 whole entry, looked up): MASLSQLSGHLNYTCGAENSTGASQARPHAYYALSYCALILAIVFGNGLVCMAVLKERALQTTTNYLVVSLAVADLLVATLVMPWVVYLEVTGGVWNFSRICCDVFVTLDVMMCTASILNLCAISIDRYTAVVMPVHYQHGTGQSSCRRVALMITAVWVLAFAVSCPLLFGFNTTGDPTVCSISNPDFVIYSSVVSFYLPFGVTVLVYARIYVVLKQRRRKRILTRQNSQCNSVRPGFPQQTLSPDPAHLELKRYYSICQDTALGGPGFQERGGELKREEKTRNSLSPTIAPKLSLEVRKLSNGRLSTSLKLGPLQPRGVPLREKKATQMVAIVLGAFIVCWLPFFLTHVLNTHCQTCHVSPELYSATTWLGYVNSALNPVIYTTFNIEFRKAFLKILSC
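Cells plated overnight at 1500 cells/well, then exposed to library compounds with dopamine controls for 90 minutes at 37 degrees C. DiscoveRx reagent added for 30–60 minutes at room temperature; luminescence read, quantitative HTS format.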
TGFb SMAD3 inh: qHTS for Inhibitors of TGF-b; HepG2 CAGA-GFP TGF-b/SMAD3 reporter, GFP fluorescence, 18 h; TGF-beta stimulated, 500 pg/mL final; Potency, µM (highest dose often 46.1 µM), for the others: at the top dose activity, negative = inhibition, hits mostly inhibitors; actives 1.2% (n = 410,000); AID 588855, 2011; also: potency is read from the fitted curve at half-maximal effect; % is scaled to controls: 0 for no effect and ±100 for the full control effect; nearly all actives have a fitted effect of over 65% in size
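Inhibition was scored as loss of TGF-beta-induced (500 pg/mL final, 18 hours, 37 degrees C) GFP in HEPG2 cells carrying a CAGA-GFP reporter, in DMEM with 1% FBS. Well GFP was summed per cell; Activity was normalised to unstimulated and stimulated DMSO wells, then concentration-response fitting.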
ATXN viability: Viability Counterscreen for Primary qHTS for Inhibitors of ATXN expression | AID 651635, 2014 | actives 0.49% (n = 400,000) | Potency, µM (series often up to 56.7 µM), most hits filed as cytotoxic | S2 cells (HEK-293 line with an ATXN2-luciferase reporter) viability, CellTiter-Fluor protease fluorescence, 24 h; also: potency is read from the fitted curve at half-maximal effect; nearly all actives have a fitted effect of over 40% in size
D3 ag: qHTS of D3 Dopamine Receptor Agonist: qHTS | actives 0.58% (n = 410,000) | max activation, % | D3R DiscoveRx beta-arrestin cells, luminescence, 90 min; in the data active = max activation above about 30%; also: 0% is about no effect
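Agonist-mode cell screen: cells plated at 1500/well and incubated overnight at 37 °C, then exposed to library compounds for 90 min at 37 °C. Detection reagent was added for 30–60 min at room temperature, and luminescence was read.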
ATXN2 expr inh: Primary qHTS for Inhibitors of ATXN expression; HEK-293 ATXN2-luciferase reporter, luminescence, 24 h; actives 0.72% (n = 360,000); Potency, µM (top dose mostly 57 µM), for the others: at the top dose activity change, negative = inhibition, hits mostly inhibitors; also: potency is read from the fitted curve at half-maximal effect; % is scaled to controls: 0 for no effect and ±100 for the full control effect; nearly all actives have a fitted effect of over 55% in size
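qHTS (up to 57 uM final) was run with 24 h compound exposure of reporter cells at 37 °C. Each well was multiplexed: SteadyGlo luminescence measured ATXN2-luciferase expression after a fluorogenic Gly-Phe-AFC viability readout (25 uM final).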
HepG2 viability: qHTS for Inhibitors of TGF-b: Cytotox Counterscreen | AID 588856, 2011 | Potency, µM (titrated, usually from 46.1 µM), for the others: at the highest dose activity change, negative = cytotoxicity, hits mostly cytotoxic | HepG2 CAGA-GFP viability, ATP luminescence, 18 h | actives 0.76% (n = 410,000); also: potency is read from the fitted curve at half-maximal effect
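CellTiter-Glo luminescence gave cytotoxicity after 18 hours at 37 degrees C. The cells were HepG2 CAGA-GFP in 1% FBS DMEM, stimulated with 500 pg/mL TGF-beta after compound addition. %Activity was normalised to no-cell wells (complete cell-killing) and DMSO (no toxicity), and curves were fitted and classified.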
Numbers without * were called inactive; i = inactive; u = inconclusive; x = not tested or not shown; ! = not active in a repeat. Unless noted, calls follow the shape of the dose curve; as a rule, active = well fitted curve in the direction sought with a large enough effect; inconclusive = small, poorly fitted or top-dose-only effect, or another doubt; inactive = no such curve, though single readings can be large; an effect the other way counts as inactive or inconclusive.

SMILES	DRD3 antagonist	TGFb SMAD3 inh	ATXN viability	D3 ag	ATXN2 expr inh	HepG2 viability
Cc1[nH]c2c(C)cccc2c1CCNC(=O)c1ccc2c(c1[N+](=O)[O-])C(=O)c1ccccc1C2=O	-56*	u	u	0	-12%	-15%
Cc1ccc(-n2ncc(C(=O)NCCCN3CCN(c4cccc(Cl)c4)CC3)c2-n2cccc2)cc1	x	u	x	2	x	-23%
COc1ccc(C)cc1NC(=O)c1cc(S(=O)(=O)N2CCC(C)CC2)ccc1F	x	-12%	u	-5	-2%	-16%
O=C(Nc1ccccc1)Nc1ccc(Cl)c(S(=O)(=O)N2CCOCC2)c1	-51*	u	u	-11	-20%	-19%
CCC(CNc1cc(OC)cc2cccnc12)NC1CCCCC1 (stereo unspecified)	-57*	u	18µM*	-16	x	-109%
CCn1cc2nc(SCc3cc(C)ccc3C)n(Cc3ccc(OC)cc3)c(=O)c2n1	x	-14%	i	-6	-3%	-14%
COC(=O)c1cc(-c2cc(OC)ccc2OC)nc2c1c(=O)n(C)c(=O)n2Cc1ccccc1	-79*	-9%	x	-29	-12%	-5%
COc1cc(Nc2c3c(nc4ccccc24)CCC3)cc(OC)c1OC	u	u	u	-16	9%	-29%
COc1ccc(OCC(=O)OCc2cc(=O)n3nc(-c4cccs4)sc3n2)cc1	x	-16%	i	5	-13%	-21%
O=C(C[C@H]1C[C@H](C(=O)N2CCOCC2)[C@@]2(CCC3CCCC3)c3[nH]c4ccc(Cl)cc4c3CCN2C1=O)NCC12CC3CC(CC(C3)C1)C2	1	-6%	i	-10	-4%	-1%
O=C(CCCn1c2ccccc2c(=O)c2ccccc21)Nc1cccc(Cl)c1	x	13µM*	x	9	u	-30%
CC(C)N(CCO)Cc1nc(N2CCOCC2)c2cc(Cl)ccc2n1	x	x	i	x	x	x
CCOC(=O)c1cc(-c2ccc(F)cc2)n(CCC(=O)NC2CCCCC2)c1C	x	-24%	x	2	x	-18%
Cc1csc(NC(=O)CCNS(=O)(=O)c2ccc3c(c2)c(=O)n(C)c(=O)n3C)n1	-93*	0%	i	24	-11%	2%
O=C(O)c1cc(=O)[nH]c(=O)[nH]1	x	x	i	-3	-7%	x
C=CCOC(=O)C1=C(C)NC(SCC)=C(C#N)C1c1ccc(Cl)cc1 (stereo unspecified)	-27	13µM*	u	4	16µM*	-86%
CC(Cc1ccccc1)C(=O)NCc1ccncc1 (stereo unspecified)	u	4%	i	-10	0%	-2%
C#CCOCCOCCOCCNc1nc(N2CCN(C(=O)[C@H]([C@@H](C)CC)n3cc([C@@H](N)CC(C)C)nn3)CC2)nc(N2CCN(C(=O)[C@H](Cc3ccc(O)cc3)n3cc([C@@H](N)C(C)CC)nn3)CC2)n1 (stereo partly specified)	-50*	-5%	i	-74	5%	1%
COCC(C)NC(=O)NC(=O)c1ccc(Cl)cc1 (stereo unspecified)	-104*	-5%	i	-5	12%	3%
O=C(Nc1ccccc1)NC1CCN(Cc2ccccc2)CC1	x	1%	i	x	-4%	0%
COCCCNCCCCOc1cccc(Br)c1	-61*	u	i	-5	-15%	-2%
Cn1c(CCNC(=O)c2ccc(F)cc2)nc2ccccc21	-66*	-3%	i	-8	-10%	-5%
CCCCCCCCCCOC(=O)Cn1c(COc2ccc(OC)cc2)[n+](C)c2ccccc21	u	10µM*	u	4	u	11µM*!
Cc1ccc(Nc2nc(N)nc(CN3CCc4ccccc4C3)n2)cc1	-64*	0%	i	-15	0%	-22%
COc1ccc(C(O)(C(C)C)C(CN2CCOCC2)c2ccc(Cl)cc2)cc1 (stereo unspecified)	-55*	u	i	-7	x	-4%
Cc1ccc(NC(=O)CN(C)C(=O)c2ccc(Cl)nc2)cc1	-84*	-11%	i	-16	1%	-6%
